Compound activity deposited in PubChem by several laboratories.
Fam108B inh = mouse Fam108B serine hydrolase inhibitors, primary screen, counter-screen for RBBP9 inhibitor project, biochemical, fluorescence polarization; recombinant Fam108B, FP-Rh probe fluorescence polarization; inhibition, % at 9.51 µM; 300,000 tested, 0.33% active; AID 1947, 2009;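 active = inhibition above the screen mean inhibition plus 3 SD, computed separately per campaign, cut at about 18% in these data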;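 also: inhibitors lower polarization as less probe binds the enzyme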
LYPLA2 inh = LYPLA2 inhibitors, primary screen, counter-screen for PME1 inhibitor project, biochemical, fluorescence polarization, FP-Rh probe ABPP; Acyl-protein thioesterase 2 (Homo sapiens), O95372; recombinant LYPLA2; inhibition, % at 5.9 µM; 320,000 tested, 0.38% active; AID 2177, 2009;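 active = inhibition above the screen-wide mean plus 3 SD, limit set per campaign, cut at about 26% in these data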;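 also: 0% = LYPLA2 with DMSO and 100% = wells lacking LYPLA2 enzyme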
LYPLA1 counter = LYPLA1 inhibitors, primary screen, counter-screen for PME1 inhibitor project, biochemical, fluorescence polarization, FP-Rh probe ABPP | recombinant LYPLA1 | inhibition, % at 5.9 µM | 320,000 tested, 0.16% active | AID 2174, 2009;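 active = inhibition above the mean of all tested compounds plus 3 SD, set per campaign, cut at about 14% in these data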;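 also: inhibitors block serine hydrolase probe labeling of LYPLA1 so polarization falls; 0% = enzyme with DMSO and 100% = wells lacking LYPLA1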
PME-1 primary = PME-1 inhibitors via competitive probe labeling, primary screen, biochemical, fluorescence polarization, FP-Rh probe, HTS; Protein phosphatase methylesterase 1 (Homo sapiens), Q9Y570; AID 2130, 2009; recombinant PME-1; 320,000 tested, 0.53% active; inhibition, % at 5.9 µM;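 active = inhibition above the campaign mean of all compounds plus 3 SD, cut at about 26% in these data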;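 also: competitive labeling of PME-1 active site by serine hydrolase directed probe; 0% = PME-1 with DMSO and 100% = wells lacking PME-1 enzyme; inhibitors block probe labeling so polarization falls and inhibition rises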
MEX-5 binding = MEX-5 zinc finger RNA-binding disruptors – biochemical, C. elegans, fluorescence polarization, MLPCN library, primary screen. Zinc finger protein mex-5 (Caenorhabditis elegans), Q9XUB2. MEX-5/FITC-TCR2 RNA binding; active compounds read low. activity score (negative = inhibition of binding), % at 10 µM. 300,000 tested, 0.38% active. AID 1832, 2009;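 active = inhibition past about -25% in most replicates, and total fluorescence under double the plate's negative control median, limit read from the data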;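 also: 0% = DMSO and -100% = 5 µM competing unlabeled TCR2 RNA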
Target sequence (Q9XUB2 whole entry, looked up): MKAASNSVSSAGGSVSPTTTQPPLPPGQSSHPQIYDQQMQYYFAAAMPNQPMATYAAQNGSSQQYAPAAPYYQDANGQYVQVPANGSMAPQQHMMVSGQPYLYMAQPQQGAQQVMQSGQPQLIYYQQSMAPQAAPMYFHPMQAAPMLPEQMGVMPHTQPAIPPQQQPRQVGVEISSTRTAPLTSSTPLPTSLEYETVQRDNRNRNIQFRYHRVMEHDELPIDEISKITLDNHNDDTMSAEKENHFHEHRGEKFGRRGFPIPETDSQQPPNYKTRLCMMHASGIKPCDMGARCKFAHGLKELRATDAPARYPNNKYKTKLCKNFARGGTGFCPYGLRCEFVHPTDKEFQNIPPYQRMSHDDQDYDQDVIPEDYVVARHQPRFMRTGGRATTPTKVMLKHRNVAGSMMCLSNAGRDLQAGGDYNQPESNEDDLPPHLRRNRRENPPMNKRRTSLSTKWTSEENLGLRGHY
PREPL inhibitor = PREPL enzyme inhibitors, primary screen, biochemical, fluorescence polarization. Prolyl endopeptidase-like (Homo sapiens), Q4J6C6. recombinant PREPL, fluorescence polarization activity-based probe. inhibition, % at 5.96 µM. 320,000 tested, 0.68% active. AID 2751, 2010;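 also: 0% = enzyme with DMSO and 100% = wells lacking enzyme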
PREPL confirm = human PREPL enzyme inhibitors, confirmation, biochemical, fluorescence polarization; recombinant PREPL, fluorescence polarization activity probe; inhibition, % at 5.96 µM; shares compounds with PREPL inhibitor; 2,000 tested, 67% active;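 also: 0% = protein with DMSO and 100% = wells lacking protein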
* = called active by the depositor; . = no result given. Rows were chosen to be rich in hits. Some 1.6% of all compounds tested hit in one or more screens of this group. Rule as the data show it, unless noted: active = inhibition above about 43%; inactive = the rest.

SMILES | Fam108B inh | LYPLA2 inh | LYPLA1 counter | PME-1 primary | MEX-5 binding | PREPL inhibitor | PREPL confirm
Cc1cc(Br)ccc1NC(=O)CN(C)C(=O)C1=COCCO1 | . | . | . | . | . | 12 | .
CCOC(=O)C1C(=O)NC(N2CCc3ccccc32)=NC1c1ccccc1 (stereo not drawn) | -1 | 10 | 1 | -2 | 0 | 44* | 7
O=C(CN1CCN(S(=O)(=O)c2ccc(F)c(Cl)c2)CC1)N1CCNC1=O | . | 9 | 5 | -6 | . | -2 | .
Cc1ccc2c(c1)=C(c1sc(N(C)c3ccc(O)cc3)nc1O)C(=O)N=2 | 7 | 4 | -1 | 9 | 1 | 22 | .
COc1ccc(N2CCN(c3nc4c(c(=O)n(C)c(=O)n4C)n3Cc3ccccc3)CC2)cc1 | 1 | 4 | 4 | 2 | 1 | 50* | 57*
O=C(CC1CCCC1)NNC(=O)c1ccc(F)cc1 | 2 | -5 | 0 | -7 | -3 | -7 | .
Cc1ccc(OCC(=O)Nc2ccc(N3CCN(C(=O)c4ccco4)CC3)cc2)cc1 | 1 | 6 | 0 | -4 | 1 | 52* | 43*
OCCC#Cc1ccc(CN2CCN(Cc3ccccc3)C(CCO)C2)cc1 (stereo not drawn) | -3 | 6 | 2 | -1 | -2 | -4 | .
COc1ccc(S(=O)(=O)Nc2ccc3c(c2)C(=O)N([C@H](C)CO)C[C@H](C)[C@@H](CN(C)C(=O)Nc2ccc(C(F)(F)F)cc2)O3)cc1 | . | . | . | . | . | 45* | 41
COc1ccc2[nH]c(C(=O)NCc3ccc4c(c3)OCO4)cc2c1 | -4 | -5 | -2 | 3 | -2 | 10 | .
Cc1ccc(/C=C2/SC(=S)N(c3ccc(S(=O)(=O)Nc4nccs4)cc3)C2=O)cc1 | -4 | 9 | -2 | 5 | 4 | 21 | .
Cc1noc(C)c1S(=O)(=O)Nc1ccc2c(c1)C(=O)N([C@H](C)CO)C[C@H](C)[C@@H](CN(C)C(=O)Nc1ccc(C(F)(F)F)cc1)O2 | . | . | . | . | . | 55* | 50*
O=C(C1=C[C@@H](c2ccc(C(F)(F)F)cc2)C[C@@H](OCc2ccc(CO)cc2)O1)N1CCN(Cc2ccccc2)CC1 | 1 | -2 | -2 | 0 | 4 | 52* | 57*
COc1ccc(Nc2c3ccccc3nc3ccccc23)cc1 | 3 | -2 | -2 | -43 | -3 | 47* | 45*
Oc1nc(Nc2ccccc2)sc1/C=C1\C=Nc2ccccc21 | 14 | -16 | -12 | 44* | 4 | 59* | 63*
C=CCN1C=C2C(=O)C(C)(OC(=O)CCC(=O)OC)C(=O)C(Br)=C2C=C1c1ccc(OC)cc1 (stereo not drawn) | 5 | 8 | 10 | 6 | -28* | 74* | 58*
COc1ccc(CC(=O)NCCC2=CCCCC2)cc1 | 9 | 0 | -2 | -9 | 1 | 4 | .
COc1ccc(CN2C=C3C(=O)C(C)(OC(=O)CCc4ccccc4)C(=O)C=C3C=C2c2ccc(C#N)cc2)cc1 (stereo not drawn) | 9 | 2 | -5 | 10 | 1 | 33 | .
COc1ccc2c(C=Nc3c(C)n(C)n(-c4ccccc4)c3=O)c(O)n(Cc3ccco3)c(=O)c2c1 | 7 | -1 | -1 | 10 | -13 | 56* | 37
COc1ccc(NC(=O)Nc2ccc(Cc3ccncc3)cc2)c(OC)c1 | 2 | 11 | 2 | 7 | -2 | 7 | .
Cn1c(O)c(C2=c3ccccc3=NC2=O)[nH]c1=S | 0 | 14 | 3 | 4 | -1 | 4 | .
Cc1ccc(-c2csc(=Nc3cccnc3)n2CCCN2CCCC2=O)cc1C | 2 | 6 | 1 | 2 | -2 | 49* | 54*
Cc1ccc(S(=O)(=O)N(C(=O)c2ccco2)c2cc3sc(=O)oc3c3ccccc23)cc1 | 7 | 0 | 0 | 4 | -4 | 0 | .
O=[N+]([O-])c1cccc(/C=C/c2nc[nH]c2[N+](=O)[O-])c1 | 6 | 12 | 10 | 1 | -2 | 45* | 40
